Data published in PubChem BioAssay (Tox21).
Records with an inconclusive call do not appear. Entries that show only a call come without a potency. Activity calls are given as the source filed them. Unless noted, calls come from the whole dose curve; as a rule, active = well fitted curve in the direction sought with a large enough effect in the repeat runs; inconclusive = weak or mixed curves; inactive = no such curve, though single readings can be large; an effect the other way counts as inactive or inconclusive.

How the values were obtained:
[1] = qHTS assay to identify small molecule agonists of the peroxisome proliferator-activated receptor delta (PPARd) signaling pathway - cell viability counter screen (AID 743211); note: nearly all actives have a fitted effect of over 55% in size; note: potency is the fitted concentration of half-maximal effect
Procedure, shortened: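 PPARd-bla HEK293H cells (UAS-beta-lactamase reporter) were treated with compounds for 17 h at 37 C. Viability was then read in the same wells by CellTiter-Glo luminescence after 30 min at room temperature.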

[2] = biological target: Peroxisome proliferator-activated receptor delta (Homo sapiens) (UniProt Q03181); assay: qHTS assay to identify small molecule agonists of the peroxisome proliferator-activated receptor delta (PPARd) signaling pathway (AID 743212; calls by dose curve; note: potency is the fitted concentration of half-maximal effect)
Procedure, shortened: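 GeneBLAzer PPARd UAS-bla HEK293H cells (beta-lactamase reporter under UAS control), plated and rested 5 h at 37 C, then exposed to compounds in DMSO at 37 C; LiveBLAzer B/G FRET substrate added, 2 h room temperature, fluorescence read.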

[3] = qHTS assay to identify small molecule antagonists of the peroxisome proliferator-activated receptor delta (PPARd) signaling pathway - cell viability counter screen (AID 743213); note: nearly all actives have a fitted effect of over 50% in size; note: potency is the fitted concentration of half-maximal effect
Procedure, shortened: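 HEK293H PPARd UAS-bla cells, 5 h pre-incubation, compound + L165041 300 nM final, 17 h 37 C; B/G FRET substrate 2 h RT; then CellTiter-Glo 30 min RT, luminescence.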

[4] = biological target: Peroxisome proliferator-activated receptor delta (Homo sapiens) (UniProt Q03181); assay: qHTS assay to identify small molecule antagonists of the peroxisome proliferator-activated receptor delta (PPARd) signaling pathway (AID 743215; active = well fitted inhibition curve with a large enough effect in the signal ratio in the repeat runs, not every such curve was filed as active; the % refers to the signal ratio;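 note: cells stimulated with agonist L165041 at 300 nM final during compound exposure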; note: potency is the fitted concentration of half-maximal effect)
Procedure, shortened: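 PPARd UAS-bla HEK293H cells were pre-incubated 5 h at 37 C, then given test compounds in DMSO plus agonist L165041 (300 nM final). After 17 h at 37 C, beta-lactamase FRET substrate was added; fluorescence read after 2 h at room temperature.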

[5] = qHTS assay to identify small molecule agonists of the farnesoid-X-receptor (FXR) signaling pathway - cell viability counter screen (AID 743218); note: nearly all actives have a fitted effect of over 45% in size; note: potency is the fitted concentration of half-maximal effect
Procedure, shortened: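 FXR-UAS-bla HEK 293T cells, plated 5 h at 37 C, were exposed to compounds for 16 h at 37 C. CellTiter-Glo was then added to the same wells as the bla readout; luminescence read after 30 min at room temperature.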

[6] = qHTS assay to identify small molecule antagonists of the farnesoid-X-receptor (FXR) signaling pathway - cell viability counter screen (AID 743221; active = well fitted cell-killing curve with a large enough effect in the repeat runs, not every such curve was filed as active; note: nearly all actives have a fitted effect of over 50% in size; note: potency is the fitted concentration of half-maximal effect)
Procedure, shortened: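 FXR-UAS-bla HEK 293T cells were treated with test compounds plus chenodeoxycholic acid (50 uM final) for 16 h at 37 C. Cell viability in the same wells was then read as CellTiter-Glo luminescence after 30 min at room temperature.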

[7] = biological target: Vitamin D3 receptor (Homo sapiens) (UniProt P11473); assay: qHTS assay to identify small molecule agonists of the vitamin D receptor (VDR) signaling pathway (AID 743222; calls by dose curve)
Procedure, shortened: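 VDR-bla cells were plated 4 h at 37C/5% CO2, then exposed to compounds in DMSO for 16 h. After LiveBLAzer B/G FRET substrate addition and 2 h at room temperature, beta-lactamase reporter fluorescence was read.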

[8] = qHTS assay to identify small molecule agonists of the vitamin D receptor (VDR) signaling pathway - cell viability counter screen (AID 743224); note: nearly all actives have a fitted effect of over 50% in size; note: potency is the fitted concentration of half-maximal effect
Procedure, shortened: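 VDR-bla cells were preincubated 4 h at 37C/5% CO2, then exposed to compounds for 16 h. After the 2 h room-temperature bla FRET read, CellTiter-Glo was added to the same wells and luminescence read after 30 min.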

[9] = qHTS assay to identify small molecule antagonists of the vitamin D receptor (VDR) signaling pathway - cell viability counter screen (AID 743225); note: nearly all actives have a fitted effect of over 50% in size; note: potency is the fitted concentration of half-maximal effect
Procedure, shortened: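 VDR-bla HEK 293T cells, 4 h pre-incubation at 37C, then compound plus 1-alpha,25-dihydroxyvitamin D3 (3 nM final) for 16 h. After the beta-lactamase FRET read, CellTiter-Glo was added to the same wells; luminescence after 30 min at room temperature.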

[10] = qHTS assay to identify small molecule agonists of the NFkB signaling pathway - cell viability counter screen (AID 1159515; calls by dose curve; note: nearly all actives have a fitted effect of over 55% in size; note: potency is the fitted concentration of half-maximal effect)
Procedure, shortened: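 NFkB-bla ME-180 cells, 2,000/well, were plated overnight at 37 C, 5% CO2, then exposed to compounds in DMSO for 5 hr. After the bla FRET read, CellTiter-Glo was added to the same wells; luminescence was read after 30 min at room temperature.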

[11] = qHTS assay to identify small molecule agonists of the endoplasmic reticulum stress response signaling pathway - cell viability counter screen (AID 1159517; calls by dose curve; note: nearly all actives have a fitted effect of over 50% in size; note: potency is the fitted concentration of half-maximal effect)
Procedure, shortened: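 Luminescence readout: CellTiter-Glo, 30 min RT, same wells as the ESRE-bla reporter read. HeLa ESRE-bla, 1,500 cells/well, o/n 37 C; cpd 5 hr 37 C/5% CO2.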

[12] = qHTS assay to identify small molecule antagonists of the retinoid-related orphan receptor gamma (ROR-gamma) signaling pathway - cell viability counter screen (AID 1159520); note: nearly all actives have a fitted effect of over 50% in size; note: potency is the fitted concentration of half-maximal effect
Procedure, shortened: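 Tet-on ROR gamma CHO cells (1,000/well) were plated 4 hr, given compounds in DMSO for 2 hr at 37 C, then induced with 1 uM final doxycycline for 16 hr. Viability was read as ATP by CellTiter-Glo luminescence after 30 min.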

[13] = qHTS assay to identify small molecule agonists of the AP-1 signaling pathway - cell viability counter screen (AID 1159525; calls by dose curve; note: nearly all actives have a fitted effect of over 55% in size)
Procedure, shortened: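 ME-180 AP-1-bla, 2500 cells/well, Opti-MEM + 0.5% dialyzed FBS; overnight 37 °C; cpd 15-pt titration, 5 h 37 °C; CellTiter-Glo 30 min RT; luminescence read; normalised to TOAB and DMSO controls.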

[14] = qHTS assay to identify small molecule agonists of the AP-1 signaling pathway (AID 1159526; calls by dose curve)
[15] = biological target: Nuclear receptor ROR-gamma (Homo sapiens) (UniProt P51449); assay: qHTS assay to identify small molecule antagonists of the retinoid-related orphan receptor gamma (ROR-gamma) signaling pathway (AID 1159521; note: nearly all actives have a fitted effect of over 50% in size; note: potency is the fitted concentration of half-maximal effect)
Procedure, shortened: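 Tet-on RORγ CHO cells carrying a ROR response element–luciferase reporter were pretreated with compounds for 2 h, then induced with 1 uM (final) doxycycline hyclate for 16 h at 37 C. Antagonism was read as decreased ONE-Glo luminescence.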

[16] = biological target: Bile acid receptor (Homo sapiens) (UniProt Q96RI1); assay: qHTS assay to identify small molecule antagonists of the farnesoid-X-receptor (FXR) signaling pathway (AID 743217; active = well fitted inhibition curve with a large enough effect in the signal ratio in the repeat runs, not every such curve was filed as active; the % refers to the signal ratio)
Procedure, shortened: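 FXR-UAS-bla HEK 293T cells pre-incubated 5 h at 37 °C, then exposed to compounds with chenodeoxycholic acid (50 uM final) for 16 h at 37 °C. Beta-lactamase reporter read by LiveBLAzer B/G FRET substrate fluorescence after 2 h at room temperature.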

[17] = biological target: Bile acid receptor (Homo sapiens) (UniProt Q96RI1); assay: qHTS assay to identify small molecule agonists of the farnesoid-X-receptor (FXR) signaling pathway (AID 743220; active = well fitted activation curve with a large enough effect in the signal ratio in the repeat runs, not every such curve was filed as active; the % refers to the signal ratio)
Procedure, shortened: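 Beta-lactamase reporter under UAS control in GeneBLAzer FXR HEK 293T cells (5000/well) measured with LiveBLAzer FRET substrate after 2 h at room temperature. Compound exposure lasted 16 h at 37C.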

[18] = biological target: Vitamin D3 receptor (Homo sapiens) (UniProt P11473); assay: qHTS assay to identify small molecule antagonists of the vitamin D receptor (VDR) signaling pathway (AID 743223; active = well fitted inhibition curve with a large enough effect in the signal ratio in the repeat runs, not every such curve was filed as active; the % refers to the signal ratio; note: potency is the fitted concentration of half-maximal effect)
Procedure, shortened: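 VDR-bla cells were plated, incubated 4 h at 37C, then given compound and 1alpha,25-dihydroxyvitamin D3 (3 nM final). After 16 h at 37C, LiveBLAzer B/G FRET substrate was added for 2 h at room temperature and fluorescence read.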

[19] = biological target: Retinoic acid receptor RXR-alpha (Homo sapiens) (UniProt P19793); assay: qHTS assay to identify small molecule agonists of the RXR signaling pathway (AID 1159527; calls by dose curve; note: nearly all actives have a fitted effect of over 35% in size)
Procedure, shortened: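 GeneBLAzer RXR-alpha-UAS-bla HEK 293T cells in medium with 2% charcoal-stripped FBS, pre-incubated 5 hr at 37 C, then exposed to compounds 16 hr. Beta-lactamase reporter read by FRET substrate, 2 hr room temperature, 460/530 nm emission.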

Peroxisome proliferator-activated receptor delta (Homo sapiens), sequence (Q03181 whole entry, looked up): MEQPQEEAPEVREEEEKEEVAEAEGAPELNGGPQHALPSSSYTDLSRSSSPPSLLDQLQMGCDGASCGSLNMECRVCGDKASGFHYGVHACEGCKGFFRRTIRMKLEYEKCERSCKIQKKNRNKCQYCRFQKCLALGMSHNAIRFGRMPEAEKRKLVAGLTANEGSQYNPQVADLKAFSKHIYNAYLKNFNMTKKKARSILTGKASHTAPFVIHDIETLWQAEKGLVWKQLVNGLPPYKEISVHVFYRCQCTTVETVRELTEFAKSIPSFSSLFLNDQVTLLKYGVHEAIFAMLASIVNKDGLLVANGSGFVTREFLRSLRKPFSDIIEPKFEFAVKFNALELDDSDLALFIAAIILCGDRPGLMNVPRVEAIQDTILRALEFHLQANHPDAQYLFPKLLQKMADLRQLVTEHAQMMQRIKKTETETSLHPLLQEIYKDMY
Retinoic acid receptor RXR-alpha (Homo sapiens), sequence (P19793 whole entry, looked up): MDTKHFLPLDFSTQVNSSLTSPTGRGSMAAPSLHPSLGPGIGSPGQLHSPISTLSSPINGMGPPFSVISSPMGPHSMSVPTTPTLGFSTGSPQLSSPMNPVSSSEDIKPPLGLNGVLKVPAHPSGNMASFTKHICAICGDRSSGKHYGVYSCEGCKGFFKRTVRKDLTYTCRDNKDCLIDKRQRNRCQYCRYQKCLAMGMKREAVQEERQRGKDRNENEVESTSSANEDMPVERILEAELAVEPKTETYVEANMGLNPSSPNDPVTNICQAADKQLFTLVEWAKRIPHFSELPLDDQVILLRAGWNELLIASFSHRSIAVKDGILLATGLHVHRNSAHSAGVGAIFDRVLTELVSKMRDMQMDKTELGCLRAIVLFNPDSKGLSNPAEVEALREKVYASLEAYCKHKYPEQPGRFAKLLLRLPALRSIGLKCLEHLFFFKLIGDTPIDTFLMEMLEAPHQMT
Vitamin D3 receptor (Homo sapiens), sequence (P11473 whole entry, looked up): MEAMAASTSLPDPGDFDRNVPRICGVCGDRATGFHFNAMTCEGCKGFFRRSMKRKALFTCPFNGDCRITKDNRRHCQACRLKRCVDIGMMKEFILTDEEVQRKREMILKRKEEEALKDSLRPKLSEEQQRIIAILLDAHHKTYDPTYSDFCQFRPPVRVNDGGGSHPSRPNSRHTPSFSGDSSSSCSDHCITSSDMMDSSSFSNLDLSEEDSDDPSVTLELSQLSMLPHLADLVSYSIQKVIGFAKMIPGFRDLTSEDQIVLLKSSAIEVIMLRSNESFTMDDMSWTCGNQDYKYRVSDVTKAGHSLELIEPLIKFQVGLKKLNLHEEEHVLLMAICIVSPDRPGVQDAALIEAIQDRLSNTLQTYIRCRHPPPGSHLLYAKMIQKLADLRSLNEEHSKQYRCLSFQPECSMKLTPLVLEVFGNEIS
Bile acid receptor (Homo sapiens), sequence (Q96RI1 whole entry, looked up): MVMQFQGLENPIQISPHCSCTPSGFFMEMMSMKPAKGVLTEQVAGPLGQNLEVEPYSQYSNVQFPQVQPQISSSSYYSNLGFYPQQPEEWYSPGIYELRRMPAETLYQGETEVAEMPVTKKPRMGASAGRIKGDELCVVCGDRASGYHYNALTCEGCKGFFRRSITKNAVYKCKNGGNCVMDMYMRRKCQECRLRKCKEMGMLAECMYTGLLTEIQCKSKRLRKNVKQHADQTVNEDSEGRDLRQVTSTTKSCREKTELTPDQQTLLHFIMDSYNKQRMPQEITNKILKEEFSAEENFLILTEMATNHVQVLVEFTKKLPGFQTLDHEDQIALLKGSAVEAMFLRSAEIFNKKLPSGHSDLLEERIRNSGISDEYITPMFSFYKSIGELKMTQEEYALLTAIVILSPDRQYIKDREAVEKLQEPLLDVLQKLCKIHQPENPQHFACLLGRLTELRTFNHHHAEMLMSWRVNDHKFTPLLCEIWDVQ

Structure (SMILES) | Potency [1] | Potency [2] | Potency [3] | Potency [4] | Potency [5] | Potency [6] | Potency [7] | Potency [8] | Potency [9] | Potency [10] | Potency [11] | Potency [12] | Potency [13] | Potency [14] | Potency [15] | Potency [16] | Potency [17] | Potency [18] | Potency [19]
Cc1cccc(S(=O)(=O)O)c1C | inactive | inactive | inactive | inactive | inactive | inactive | inactive | inactive | inactive | inactive | inactive | inactive | inactive | inactive | – | – | – | – | –
O=C(Nc1cccc(C(F)(F)F)c1)c1cc(Br)cc(Br)c1O | 6.16 µM (active) | – | 6.92 µM (active) | – | 4.36 µM (active) | 11 µM (active) | – | 2.19 µM (active) | 17.4 µM (active) | 54.9 µM (active) | 24.5 µM (active) | 10.9 µM (active) | – | – | 1.37 µM (active) | – | – | – | –
O=c1cccccc1O | – | inactive | – | – | inactive | inactive | – | – | inactive | inactive | inactive | inactive | inactive | – | – | inactive | inactive | inactive | inactive
O=C(Oc1ccccc1)c1ccccc1C(=O)Oc1ccccc1 | inactive | inactive | – | inactive | inactive | inactive | – | inactive | inactive | inactive | inactive | inactive | inactive | inactive | – | – | – | – | –
OCCN(CCO)c1nc(N2CCCCC2)c2nc(N(CCO)CCO)nc(N3CCCCC3)c2n1 | – | – | – | – | inactive | – | – | – | – | inactive | inactive | inactive | – | – | inactive | – | – | – | –
N=C1N=C(N)c2ccccc21 | – | – | inactive | – | inactive | inactive | inactive | inactive | inactive | inactive | 21.9 µM (active) | 43.3 µM (active) | inactive | – | – | – | – | inactive | inactive
COc1cc(-c2ccc(N=C=O)c(OC)c2)ccc1N=C=O | inactive | inactive | inactive | – | – | inactive | inactive | inactive | inactive | inactive | inactive | inactive | inactive | – | – | inactive | inactive | inactive | inactive
CCc1oc2ccccc2c1C(=O)c1cc(Br)c(O)c(Br)c1 | – | – | – | – | – | – | – | – | – | inactive | inactive | inactive | inactive | – | – | – | – | – | –
Cc1c(C)c2c(c(C)c1O)CCC(C)(COc1ccc(CC3SC(=O)NC3=O)cc1)O2 (configuration not stated) | – | – | inactive | inactive | inactive | inactive | – | inactive | inactive | inactive | inactive | inactive | inactive | inactive | – | inactive | – | inactive | –
CCCCCCC[N+](CC)(CC)CCCCc1ccc(Cl)cc1 | – | – | inactive | – | inactive | inactive | – | – | inactive | inactive | inactive | inactive | inactive | inactive | – | – | – | inactive | –
O=C(O)c1cc(O)c2c(c1)C(=O)c1cccc(O)c1C2=O | inactive | inactive | – | inactive | inactive | inactive | – | – | inactive | inactive | inactive | inactive | – | – | inactive | – | – | – | –
CN(C)CCCOC1(Cc2ccccc2)CCCCCC1 | inactive | inactive | inactive | inactive | – | inactive | inactive | – | – | inactive | inactive | inactive | inactive | – | – | – | – | inactive | –
Nc1ccc2cc(S(=O)(=O)O)cc(O)c2c1N=Nc1ccccc1C(F)(F)F | inactive | inactive | inactive | inactive | inactive | – | inactive | inactive | inactive | inactive | inactive | inactive | inactive | inactive | – | inactive | inactive | inactive | –
CCCC(C)c1ccccc1O (configuration not stated) | inactive | inactive | inactive | inactive | inactive | inactive | inactive | inactive | inactive | inactive | inactive | inactive | – | – | inactive | inactive | inactive | inactive | inactive
O=C(N/N=C/c1ccccc1O)c1ccncc1 | – | – | – | 2.11 µM (active) | inactive | inactive | – | – | – | inactive | inactive | inactive | inactive | – | 23.7 µM (active) | – | inactive | 19 µM (active) | –
Cc1nc(-c2ccc3c(c2)CCN(CCC2CCC(NC(=O)/C=C/c4ccc(F)cc4)CC2)CC3)no1 (configuration not stated) | inactive | 21.9 µM (active) | inactive | – | inactive | inactive | – | – | inactive | inactive | inactive | 15.4 µM (active) | inactive | – | – | inactive | – | – | –
NC(=O)NS(=O)(=O)c1ccc(N)cc1 | inactive | – | inactive | – | inactive | – | – | – | inactive | inactive | inactive | inactive | inactive | inactive | – | – | – | – | inactive
